# Laboratory results: PubChem BioAssay (NCI)
# Compounds without any hit were thinned out: in the full panel of roughly 83,000, 20% have a hit.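 In brief: 96-well plates, 48 h treatment, single concentration, percent growth endpoint.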 Active and inactive are the calls of the source. Rule for the calls: active = growth percent below 10; inactive = the rest.
# Legend:
# Experiment in all cases: NCI-60 one-dose screen, 48 h (100 = growth as untreated, 0 = no growth, -100 = all killed)
# Details in all cases: 10 µM unless noted
# SK-MEL-2 melanoma = test system: SK-MEL-2 melanoma
# EKVX NSCLC = test system: EKVX NSCLC
# SN12C renal = test system: SN12C renal
# UO-31 renal = test system: UO-31 renal
# CAKI-1 renal = test system: CAKI-1 renal
# A498 renal = test system: A498 renal
# CCRF-CEM leukemia = test system: CCRF-CEM leukemia
# MOLT-4 leukemia = test system: MOLT-4 leukemia
# SR leukemia = test system: SR leukemia
# RPMI-8226 leukemia = test system: RPMI-8226 leukemia
# OVCAR-8 ovarian = test system: OVCAR-8 ovarian
# OVCAR-5 ovarian = test system: OVCAR-5 ovarian
# OVCAR-4 ovarian = test system: OVCAR-4 ovarian
# SK-OV-3 ovarian = test system: SK-OV-3 ovarian
# IGROV1 ovarian = test system: IGROV1 ovarian
# OVCAR-3 ovarian = test system: OVCAR-3 ovarian
# HS 578T breast = test system: HS 578T breast
# NCI/ADR-RES ovarian = test system: NCI/ADR-RES ovarian
# TK-10 renal = test system: TK-10 renal
# ACHN renal = test system: ACHN renal
SMILES,growth (SK-MEL-2 melanoma),growth (EKVX NSCLC),growth (SN12C renal),growth (UO-31 renal),growth (CAKI-1 renal),growth (A498 renal),growth (CCRF-CEM leukemia),growth (MOLT-4 leukemia),growth (SR leukemia),growth (RPMI-8226 leukemia),growth (OVCAR-8 ovarian),growth (OVCAR-5 ovarian),growth (OVCAR-4 ovarian),growth (SK-OV-3 ovarian),growth (IGROV1 ovarian),growth (OVCAR-3 ovarian),growth (HS 578T breast),growth (NCI/ADR-RES ovarian),growth (TK-10 renal),growth (ACHN renal)
C[C@]12CCC(=O)C=C1CCC1C2[C@@H](O)C[C@@]2(C)C1CC[C@]2(O)C(=O)COC(=O)CCC(=O)O (some centres undefined),123% (inactive),78.7% (inactive),57.2% (inactive),84.1% (inactive),81.1% (inactive),118% (inactive),64.9% (inactive),115% (inactive),105% (inactive),63.6% (inactive),95.6% (inactive),99.4% (inactive),102% (inactive),89% (inactive),93.6% (inactive),123% (inactive),138% (inactive),95.7% (inactive),–,–
CCN(CC)CCNCC(=O)Oc1ccc(/C=C/C(=O)CC(=O)/C=C/c2ccc(OC(=O)CNCCN(CC)CC)c(OC)c2)cc1OC,10.7% (inactive),5.1% (active),4.14% (active),–,22% (inactive),51% (inactive),-30.5% (active),0.439% (active),-1.72% (active),-46.2% (active),3.99% (active),36.6% (inactive),44.3% (inactive),27.3% (inactive),-24.5% (active),13.3% (inactive),-3.97% (active),71.6% (inactive),50.3% (inactive),16.8% (inactive)
Cc1ccc(/C=C(/C#N)n2nnc3ncccc32)cc1,17.1% (inactive),24.8% (inactive),8.6% (active),24.3% (inactive),–,-7.36% (active),9.57% (active),–,15.2% (inactive),7.18% (active),-1.49% (active),-20.3% (active),25.7% (inactive),14.2% (inactive),19.3% (inactive),-15% (active),0.782% (active),2.09% (active),–,0.614% (active)
N#CC(C#N)C(C#N)C#N,109% (inactive),99.7% (inactive),99.9% (inactive),89.1% (inactive),–,99% (inactive),105% (inactive),96.4% (inactive),109% (inactive),107% (inactive),97.4% (inactive),111% (inactive),98.6% (inactive),84% (inactive),112% (inactive),104% (inactive),–,101% (inactive),–,107% (inactive)
COc1cnc2c(c1)C(=O)c1c-2n(CCCNC2=NCCS2)c(=O)c2cc(F)ccc12,90.7% (inactive),67.5% (inactive),36.7% (inactive),15.9% (inactive),–,-52.4% (active),0.88% (active),0.0786% (active),-8.78% (active),-14.3% (active),31.3% (inactive),53.2% (inactive),63.1% (inactive),11.1% (inactive),38% (inactive),32.6% (inactive),65.5% (inactive),34.6% (inactive),–,6.18% (active)
CCCCCN(CCCCC)CCCNc1c2c(nc3ccc(Cl)cc13)CCCC2,13.4% (inactive),50.7% (inactive),49.9% (inactive),–,26.6% (inactive),38.4% (inactive),27% (inactive),27.8% (inactive),0.527% (active),4.62% (active),37.5% (inactive),41.2% (inactive),17.6% (inactive),66.6% (inactive),17.5% (inactive),58.1% (inactive),71.6% (inactive),48.9% (inactive),31.5% (inactive),40.8% (inactive)
C[C@H](C(=O)N[C@@H](Cc1ccc(-c2ccccc2)cc1)C(=O)NC1CC(C)(C)NC(C)(C)C1)c1ccc(-c2ccccc2)c(F)c1,-54.9% (active),-7.01% (active),-50.7% (active),-85.5% (active),–,-4.66% (active),-20.9% (active),-42.4% (active),-27.5% (active),-43.6% (active),-49.9% (active),-48.9% (active),-27.4% (active),-17.1% (active),-36.8% (active),-92.1% (active),-31.6% (active),60.4% (inactive),–,-86.9% (active)
CNCCCn1c2c(c3ccc(F)cc3c1=O)C(=O)c1cc(OC)cnc1-2,-9.66% (active),-13.2% (active),6.91% (active),-89.3% (active),–,-87.6% (active),1.24% (active),-19.8% (active),-9.31% (active),-20.4% (active),-19.8% (active),-8.53% (active),-5.91% (active),-24.5% (active),11.4% (inactive),-11.4% (active),22.1% (inactive),3.1% (active),–,-57.2% (active)
COc1ccc(C2=NN(C(C)=O)C(c3c(C)nn(-c4ccccc4)c3N3CCOCC3)C2)cc1 (centres undefined),106% (inactive),88.2% (inactive),91.9% (inactive),77.2% (inactive),–,91.3% (inactive),95.4% (inactive),88% (inactive),90.5% (inactive),97.9% (inactive),94.4% (inactive),97.6% (inactive),89.5% (inactive),80.4% (inactive),103% (inactive),104% (inactive),96.7% (inactive),94.7% (inactive),–,95% (inactive)
CCSc1nc(-c2cccs2)n2nc(-c3ccco3)cc2n1,105% (inactive),81.3% (inactive),89.7% (inactive),79.7% (inactive),86.3% (inactive),94.4% (inactive),88.7% (inactive),115% (inactive),92.7% (inactive),53.9% (inactive),99.8% (inactive),97.3% (inactive),68.9% (inactive),106% (inactive),87.5% (inactive),–,108% (inactive),103% (inactive),–,–
COc1cnc2c(c1)C(=O)c1c-2n(CCCN2CCNCC2)c(=O)c2cc(F)ccc12,-17.1% (active),18.7% (inactive),7.67% (active),-50.1% (active),–,-25.7% (active),-1.3% (active),-16.2% (active),-13.1% (active),–,2.26% (active),-0.468% (active),23% (inactive),-12.7% (active),23% (inactive),2.67% (active),38.6% (inactive),18.8% (inactive),–,-78.1% (active)
COc1cnc2c(c1)C(=O)c1c-2n(CCCN2CCC(O)CC2)c(=O)c2cc(F)ccc12,3.49% (active),2.5% (active),9.71% (active),-89.4% (active),–,-87.9% (active),-2.05% (active),-19.2% (active),0.0108% (active),-26.2% (active),-6.45% (active),-8.07% (active),-0.215% (active),-31.6% (active),1.69% (active),-8.34% (active),27.7% (inactive),0.114% (active),–,-58% (active)
COc1cnc2c(c1)C(=O)c1c-2n(CCCn2ccnc2)c(=O)c2cc(F)ccc12,-19.1% (active),11.4% (inactive),12.4% (inactive),-77.5% (active),–,-84.4% (active),-0.897% (active),-23.9% (active),-25% (active),-28.2% (active),5.92% (active),-30.4% (active),-0.273% (active),-22.5% (active),4.03% (active),-35.5% (active),15.5% (inactive),-3.87% (active),–,-72.6% (active)
CN1CCN(c2nc3scc(-c4ccccc4)c3c(=O)[nH]2)CC1,104% (inactive),90.3% (inactive),100% (inactive),81.4% (inactive),–,91% (inactive),103% (inactive),95.5% (inactive),94.1% (inactive),97.4% (inactive),106% (inactive),93% (inactive),97.4% (inactive),103% (inactive),97.6% (inactive),102% (inactive),100% (inactive),99.2% (inactive),–,107% (inactive)
COc1cnc2c(c1)C(=O)c1c-2n(CCCN2CCCC2)c(=O)c2cc(F)ccc12,23.1% (inactive),4.91% (active),9.02% (active),-96.2% (active),–,-92.8% (active),0.937% (active),-19.5% (active),-9.13% (active),-22.8% (active),-13.3% (active),5.78% (active),4.61% (active),-24.6% (active),4.37% (active),-29.1% (active),23.8% (inactive),-3.22% (active),–,-67.7% (active)
COc1cc(/C=C/C(=O)c2c(C)n([O-])c3ccc(Cl)cc3[n+]2=O)cc(OC)c1OC,61.8% (inactive),65.8% (inactive),80.1% (inactive),–,107% (inactive),98.2% (inactive),-34.2% (active),-34.8% (active),11.8% (inactive),72.6% (inactive),50.8% (inactive),98.2% (inactive),71% (inactive),104% (inactive),-62.2% (active),102% (inactive),70.5% (inactive),73.5% (inactive),103% (inactive),79.6% (inactive)
COc1cc(C2CC(c3ccc(C)cc3)=NN2C=O)ccc1OCCN(C)C (centres undefined),98.4% (inactive),90.1% (inactive),95.2% (inactive),64.5% (inactive),–,92.4% (inactive),88.7% (inactive),77.8% (inactive),89.2% (inactive),90.2% (inactive),–,94.3% (inactive),97.9% (inactive),96.2% (inactive),101% (inactive),103% (inactive),87.5% (inactive),90.9% (inactive),–,100% (inactive)
